Compounds without any hit were thinned out: in the full panel of roughly 83,000, 20% have a hit.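 Values shown are percent growth following 48 h exposure of cells in 96-well plates to a single concentration of compound; below 10 was considered active.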 The source made the active and inactive calls.
Legend:
Test in all cases: NCI-60 one-dose screen, 48 h (100 = growth as untreated, 0 = no growth, -100 = all killed)
Settings in all cases: 10 µM unless noted
[1] = tested on: BT-549 breast
[2] = tested on: MDA-MB-435 melanoma
[3] = tested on: SW-620 colon
[4] = tested on: MCF7 breast
[5] = tested on: HCT-116 colon
[6] = tested on: HCC-2998 colon
[7] = tested on: KM12 colon

Measured: growth

Cc1cc(C)c(OC(=O)CSc2nc3ccccc3c(=O)n2CCc2ccccc2)cc1C
inactive: [1] 104% | [2] 100% | [3] 103% | [4] 93.7% | [5] 80.1% | [6] 102% | [7] 92%

CN(CC(=O)N(Cc1ccc(C2CCCCC2)cc1)c1ccc(C(=O)O)cc1)S(=O)(=O)c1c(F)c(F)c(F)c(F)c1F
inactive: [1] 75.4% | [2] 68.3% | [4] 10.6% | [7] 90%
active: [3] -67% | [5] 5.63% | [6] -62.9%

Cc1cc(NC(=O)Nc2cc(Cl)ccc2C)no1
inactive: [1] 147% | [2] 110% | [3] 110% | [4] 84.4% | [5] 104% | [6] 99.3% | [7] 107%

COc1cc(C2CC(=O)Nc3c2cc(Br)c2ccccc32)cc(Br)c1OC (stereo not given)
active: [2] -29.6% | [5] -5.31% | [7] 6.63%
inactive: [1] 60.7% | [3] 17.6% | [4] 17.3% | [6] 90.9%

O=C(Nc1ccc(Cl)cc1)Nc1ccc(Oc2nncc3ccccc23)cc1
inactive: [4] 14.3%
active: [1] -10.3% | [2] -33.3% | [3] -30.1% | [5] -56.9% | [6] -42.2% | [7] -32.3%

Cc1cc(=O)n2n1-c1ccc(Cl)cc1NC(=O)C2
inactive: [1] 104% | [2] 88.2% | [3] 109% | [4] 94.1% | [5] 107% | [6] 110% | [7] 114%

Cc1cc(NCCCNc2ccnc3cc(Cl)ccc23)nc(N2CCN(C)CC2)n1
inactive: [1] 95.6% | [2] 46% | [3] 37.3% | [4] 33.1% | [5] 18.5% | [6] 48.9% | [7] 52.6%

O=C(NCCc1ccccc1)C1CCC(=O)N1Cc1ccc(Br)cc1 (stereo not given)
inactive: [1] 107% | [2] 110% | [3] 97.5% | [4] 102% | [5] 77.9% | [6] 108% | [7] 106%

CCCc1cccc(CCC)c1O
inactive: [1] 117% | [2] 106% | [3] 104% | [4] 113% | [5] 115% | [6] 100% | [7] 112%

Cn1cnc([N+](=O)[O-])c1S(=O)(=O)Oc1ccc(Cl)cc1
inactive: [1] 103% | [2] 78.8% | [4] 63.7% | [6] 83.1% | [7] 84.9%
active: [3] -31% | [5] -32.1%

Nc1nc(N)c([N+](=O)[O-])c(=O)[nH]1
inactive: [1] 114% | [2] 104% | [3] 97.4% | [4] 88.6% | [5] 110% | [6] 103% | [7] 111%

Cc1nc2c(O)cccc2cc1CO
inactive: [1] 149% | [2] 109% | [3] 108% | [4] 96.8% | [5] 107% | [6] 103% | [7] 113%

Nc1ccc2c3c(cccc13)-c1ccccc1-2
inactive: [1] 71% | [2] 96.5% | [3] 102% | [4] 88.8% | [5] 92.2% | [6] 103% | [7] 87.8%

CC(NC(=O)C(C)Oc1ccc(Cl)cc1Cl)C(=O)O (stereo not given)
inactive: [1] 108% | [2] 104% | [3] 105% | [4] 99.1% | [5] 89.6% | [6] 94.4% | [7] 109%

Cn1c(=O)c2c(nc(Br)n2CCC(=O)Nc2ccc(F)cc2)n(C)c1=O
inactive: [1] 91.8% | [2] 108% | [3] 103% | [4] 100% | [5] 85.5% | [6] 103% | [7] 107%

CCOC(=O)c1c(C)nc(C)c(C(=O)OCC)c1-c1cccnc1
inactive: [1] 106% | [2] 111% | [3] 112% | [4] 109% | [5] 90% | [6] 104% | [7] 110%

COc1ccc(-c2cc(Cc3cccs3)c(=O)n(Cn3cncn3)n2)cc1
inactive: [1] 109% | [2] 106% | [3] 110% | [4] 93.2% | [5] 101% | [6] 108% | [7] 108%

CCCCCCCC/C=C/CCCCCCCC1=NC(C)(C)CN1CC(C)O (stereo not given)
active: [2] 6% | [3] 6.69% | [5] -85% | [6] 0.965% | [7] 6.06%
inactive: [1] 86.7% | [4] 17.1%

Clc1cccc(Cc2cn3cc(-c4ccccc4)nc3s2)c1
inactive: [1] 77.5% | [2] 33.1% | [3] 30.2% | [4] 21.1% | [5] 42.6% | [6] 17.7% | [7] 12.1%

CC(C)C(=O)Cc1cnccn1
inactive: [1] 110% | [2] 101% | [3] 102% | [4] 103% | [5] 109% | [6] 104% | [7] 112%

CC[N+](CC)(CCOCCOCC[N+](CC)(CC)Cc1ccc([N+](=O)[O-])cc1)Cc1ccc([N+](=O)[O-])cc1
inactive: [1] 107% | [2] 104% | [3] 101% | [4] 104% | [5] 97.8% | [6] 98.1% | [7] 101%

Cc1nc2cc(NC(=O)CN3CCN(CCN4C(=O)c5cccc6cccc(c56)C4=O)CC3)ccc2s1
inactive: [1] 70.1% | [2] 57.8% | [3] 31.4% | [4] 32.5% | [5] 22.3% | [6] 59.4% | [7] 51.6%

CCCCCCCCCCCCCCCCN=C(CC(=O)O)C(=O)O
inactive: [1] 101% | [2] 96.7% | [3] 101% | [4] 86.5% | [5] 87.2% | [6] 104% | [7] 100%

CN(C)c1ccc2[nH]c3c(C(N)=O)cc(=O)c(=O)c=3oc2c1
inactive: [1] 45.9% | [3] 33.8% | [6] 97.7% | [7] 96.3%
active: [2] -70.1% | [4] 2.37% | [5] -10.1%

O=C(O)c1ccc(NC(=O)c2cccc(Nc3ccnc(C(F)(F)F)c3)c2)cc1
inactive: [1] 95.8% | [2] 106% | [3] 103% | [4] 96.8% | [5] 95% | [6] 104% | [7] 107%
